Consider 40 compounds from ChEMBL document CHEMBL3988442, “University of Dundee, Small-Polar-MMV Screening Library” (2021).

The first assay concerns the target T1, Aspartate--tRNA(Asp/Asn) ligase (Mycobacterium tuberculosis (strain ATCC 25618 / H37Rv)) (UniProt P9WFW3). Further: in the data most compounds retested in dose-response had high values.
T1 sequence (whole entry): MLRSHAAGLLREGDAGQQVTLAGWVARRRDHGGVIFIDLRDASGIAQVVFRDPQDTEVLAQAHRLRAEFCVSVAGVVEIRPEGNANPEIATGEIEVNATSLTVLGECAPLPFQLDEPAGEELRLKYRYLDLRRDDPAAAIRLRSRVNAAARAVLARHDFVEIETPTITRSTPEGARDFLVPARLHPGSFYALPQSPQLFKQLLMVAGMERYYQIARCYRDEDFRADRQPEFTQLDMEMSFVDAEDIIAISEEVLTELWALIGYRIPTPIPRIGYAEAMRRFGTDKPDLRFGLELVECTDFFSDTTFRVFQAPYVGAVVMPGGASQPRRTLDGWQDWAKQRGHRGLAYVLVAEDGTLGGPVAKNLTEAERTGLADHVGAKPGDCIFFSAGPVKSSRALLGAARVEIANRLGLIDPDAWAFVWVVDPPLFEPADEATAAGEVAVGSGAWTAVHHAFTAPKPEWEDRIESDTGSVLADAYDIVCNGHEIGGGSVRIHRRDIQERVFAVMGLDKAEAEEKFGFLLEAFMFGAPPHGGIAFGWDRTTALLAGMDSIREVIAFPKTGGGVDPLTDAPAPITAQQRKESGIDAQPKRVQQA
In words: Assay for Asp RNA synthetase-1 from Mycobacterium tuberculosis. Format: functional. As to conditions: 30 µM. On the set-up: scale not given: direction of the effect not stated beside the values.
With `Nc1cc2c(nn1)CCN(C(=O)c1cccc3c1OCCO3)C2`, the Percent Effect is 3.34%.
On the same count and under the same terms, for `CN(Cc1ncc[nH]1)CC(c1cccs1)N1CCOCC1` (stereo not given) the value was -3.41%.
On to `CN1CCN(C[C@@H]2CN(C(=O)c3ccccc3C#N)C[C@@H]2CO)CC1`, for which the Percent Effect is -1.09%.
Consider `COc1ncc(-c2nccn2CCN(C)C)cn1`, for which the Percent Effect is -0.836%.
Consider `Oc1nc(N2CCOCC2)nc2c1CCN(Cc1cccnc1)CC2`, for which the Percent Effect worked out at 0.849%.
Still for that read-out and setting: for `CC(C)NC(=O)Cn1cc(-c2ccccc2)cn1` the value was -0.189%; for `COCCOc1ncccc1C(=O)Nc1ccc(-n2cncn2)c(F)c1`, -3.21%; for `O=C(CSC1CCc2ccccc2NC1=O)NCCc1ccco1` (stereo not given), -3.17%.
With `Cc1cc(C)cc(C2(C(=O)N3CCCC(n4cncn4)C3)CC2)c1` (stereo not given), the Percent Effect is 0.962%.
Still for that read-out and setting: for `COCc1c(C(=O)O)nnn1Cc1cccc(C(F)(F)F)c1` the value was -5.23%; for `CCc1noc(C)c1C(=O)N1CCCC1Cn1nc(C)cc1C` (stereo not given), 0.674%.
In the case of `O=C1CC2(CCN(CC3CC3)C2)CN1c1cccc(F)c1` (stereo not given), the Percent Effect turned out to be 0.607%.
Turning to `Cc1cc2c(=O)n3c(nc2s1)CCN(C(=O)c1scnc1C)CC3`, the Percent Effect is -1.56%.
The same measure, in the same setting: the figure for `Cc1nccn1C1CCCN(C(=O)c2ccc3c(c2)nnn3C)C1` (stereo not given) is -1.94%.
Same read-out and setting: for `O=C(NC[C@@H]1CCCN1)c1cc(COc2cccc(C(F)(F)F)c2)[nH]n1` the value was 1.98%; for `Cc1cccc(C)c1NC(=O)CCNC(=O)c1ccoc1`, -1.5%.
In the case of `Cc1ccc(C2CCCCCN2Cc2cn(C)nc2C)s1` (stereo not given), the Percent Effect is -2.17%.
For `COc1ccccc1CNC(=O)C1=NN(c2ccc(C)cc2)C(=O)CN1`, the Percent Effect turned out to be 17.6%.
Still for that read-out and setting: the figure for `O=C1CC2(CCN(CCO)CC2)CN1Cc1cc(F)cc(F)c1` is -2.67%; for `COc1ncccc1NC(=O)c1cccc(C)n1` it is 1.43%.
Turning to `CSCCC(CO)NC(=O)c1sc(-c2ccccc2Cl)nc1C` (stereo not given), the Percent Effect is -2.58%.
`CC(C)n1ncc2cc(NC(=O)N3CCC(N4CCCC4)C3)cnc21` (stereo not given): the Percent Effect was -5.1%.
Take `Cc1ccc(S(=O)(=O)NC(=O)c2c(C)noc2C(C)C)cc1C`: the Percent Effect stood at 1.59%.
Take `O=C(NCCCn1cccn1)C1(c2ccc(F)cc2)CC1`: the Percent Effect is -8.14%.
On the same count and under the same terms, for `CC(=O)N1CCc2c(nc(-c3ccncc3)nc2N(C)CC(O)CO)C1` (stereo not given) the value was -1.07%.
Take `Cn1cc(N2CC3(CCN(S(=O)(=O)C4CC4)C3)CC2=O)cn1` (stereo not given): the Percent Effect is -0.32%.
Turning to `CNCC(=O)N1CCC(c2ccnc(Nc3ccc(C)cn3)n2)C1` (stereo not given), the Percent Effect was 2.93%.
On the same count and under the same terms, for `CSCC(CCO)NC(=O)Nc1cc(Br)ccc1C` (stereo not given) the value was 3.02%; for `O=C(c1ccc(F)cc1)N1CCC2(CCCN2CC2CC2)CC1`, -2.16%; for `O=C(C1CCCCN1Cc1nc(-c2ccco2)no1)N1CCCC1` (stereo not given), 3.38%.
`CCn1cnnc1CNC(=O)NCC(c1cccs1)N1CCCC1` (stereo not given): the Percent Effect was -1.91%.
On the same count and under the same terms, the figure for `CN(C)c1nccc(N2CCO[C@H]3CN(CC4CCOCC4)C[C@H]32)n1` is -1.41%.
Regarding `CNC(=O)[C@@]12CCO[C@@H]1CCN(Cc1scnc1C)C2`, the Percent Effect is -0.714%.
As to `Cc1nc(C2CCCN(C(=O)c3cc(Cl)c[nH]3)C2)no1` (stereo not given), the Percent Effect is -3.91%.
Take `CN(C)C(=O)N1C[C@H]2CCC[C@@]2(COc2ccccn2)C1`: the Percent Effect was found to be 3.31%.
For the compound `Cc1cnc(CN(C)CC2CCCN2c2cccnn2)cn1` (stereo not given), the Percent Effect turned out to be 2.77%.
Turning to `CN1CCN(c2ncnc3c2c(C(=O)NC2CC2)c2ccccn23)CC1`, the Percent Effect worked out at 5.32%.
Turning to `CNc1oc(-c2cc(S(=O)(=O)N3CCCCCC3)c(C)o2)nc1C#N`, the Percent Effect amounted to 2.56%.
As for `Cc1cc(NC(=O)N(CC2CCOC2)C2CC2)no1` (stereo not given), the Percent Effect was -10.9%.
On to `CCc1nnsc1C(=O)N1CCCN(Cc2nccn2C)CC1`, for which the Percent Effect came to 1.58%.

The next assay deals with Shiga toxin 2 (Escherichia coli O157:H7) (UniProt P09385+P09386). In words: E. coli 0.157:H7 Shiga Toxin SOP - stx2 screening assay. Format: functional. Set-up: scale not given: direction of the effect not stated beside the values. As to conditions: 30 µM.
For `Nc1cc2c(nn1)CCN(C(=O)c1cccc3c1OCCO3)C2`, the Percent Effect was -28.6%.
The same measure, in the same setting: for `CN(Cc1ncc[nH]1)CC(c1cccs1)N1CCOCC1` (stereo not given) the value was 4.34%.
Take `CN1CCN(C[C@@H]2CN(C(=O)c3ccccc3C#N)C[C@@H]2CO)CC1`: the Percent Effect is -8.04%.
Turning to `COc1ncc(-c2nccn2CCN(C)C)cn1`, the Percent Effect is -6.87%.
Turning to `Oc1nc(N2CCOCC2)nc2c1CCN(Cc1cccnc1)CC2`, the Percent Effect is -13.5%.
As to `CC(C)NC(=O)Cn1cc(-c2ccccc2)cn1`, the Percent Effect stood at 2.98%.
With `COCCOc1ncccc1C(=O)Nc1ccc(-n2cncn2)c(F)c1`, the Percent Effect stood at 30.5%.
For `O=C(CSC1CCc2ccccc2NC1=O)NCCc1ccco1` (stereo not given), the Percent Effect was -9.27%.
As to `Cc1cc(C)cc(C2(C(=O)N3CCCC(n4cncn4)C3)CC2)c1` (stereo not given), the Percent Effect was 26.6%.
The same measure, in the same setting: for `COCc1c(C(=O)O)nnn1Cc1cccc(C(F)(F)F)c1` the value was -31%.
Turning to `CCc1noc(C)c1C(=O)N1CCCC1Cn1nc(C)cc1C` (stereo not given), the Percent Effect is 27.6%.
In the case of `O=C1CC2(CCN(CC3CC3)C2)CN1c1cccc(F)c1` (stereo not given), the Percent Effect is -32.8%.
As for `Cc1cc2c(=O)n3c(nc2s1)CCN(C(=O)c1scnc1C)CC3`, the Percent Effect turned out to be 0.428%.
With `Cc1nccn1C1CCCN(C(=O)c2ccc3c(c2)nnn3C)C1` (stereo not given), the Percent Effect came to 16.2%.
Take `O=C(NC[C@@H]1CCCN1)c1cc(COc2cccc(C(F)(F)F)c2)[nH]n1`: the Percent Effect was -15.7%.
Same read-out and setting: for `Cc1cccc(C)c1NC(=O)CCNC(=O)c1ccoc1` the value was 15.3%; for `Cc1ccc(C2CCCCCN2Cc2cn(C)nc2C)s1` (stereo not given), -71.3%.
In the case of `COc1ccccc1CNC(=O)C1=NN(c2ccc(C)cc2)C(=O)CN1`, the Percent Effect was 11%.
As for `O=C1CC2(CCN(CCO)CC2)CN1Cc1cc(F)cc(F)c1`, the Percent Effect is 11.4%.
As to `COc1ncccc1NC(=O)c1cccc(C)n1`, the Percent Effect is -22.7%.
For `CSCCC(CO)NC(=O)c1sc(-c2ccccc2Cl)nc1C` (stereo not given), the Percent Effect is -30.8%.
Regarding `CC(C)n1ncc2cc(NC(=O)N3CCC(N4CCCC4)C3)cnc21` (stereo not given), the Percent Effect is -51.5%.
With `Cc1ccc(S(=O)(=O)NC(=O)c2c(C)noc2C(C)C)cc1C`, the Percent Effect was 8.34%.
On the same count and under the same terms, for `O=C(NCCCn1cccn1)C1(c2ccc(F)cc2)CC1` the value was -6.77%; for `CC(=O)N1CCc2c(nc(-c3ccncc3)nc2N(C)CC(O)CO)C1` (stereo not given), 5.83%.
On to `Cn1cc(N2CC3(CCN(S(=O)(=O)C4CC4)C3)CC2=O)cn1` (stereo not given), for which the Percent Effect is -17.6%.
With `CNCC(=O)N1CCC(c2ccnc(Nc3ccc(C)cn3)n2)C1` (stereo not given), the Percent Effect was -58.2%.
As for `CSCC(CCO)NC(=O)Nc1cc(Br)ccc1C` (stereo not given), the Percent Effect was -10.3%.
As for `O=C(c1ccc(F)cc1)N1CCC2(CCCN2CC2CC2)CC1`, the Percent Effect was -20.9%.
Take `O=C(C1CCCCN1Cc1nc(-c2ccco2)no1)N1CCCC1` (stereo not given): the Percent Effect was determined as 27.5%.
Still for that read-out and setting: the figure for `CCn1cnnc1CNC(=O)NCC(c1cccs1)N1CCCC1` (stereo not given) is -4.89%; for `CN(C)c1nccc(N2CCO[C@H]3CN(CC4CCOCC4)C[C@H]32)n1` it is -89.3%.
The same measure, in the same setting: for `CNC(=O)[C@@]12CCO[C@@H]1CCN(Cc1scnc1C)C2` the value was -2.91%.
Turning to `Cc1nc(C2CCCN(C(=O)c3cc(Cl)c[nH]3)C2)no1` (stereo not given), the Percent Effect was 0.906%.
As to `CN(C)C(=O)N1C[C@H]2CCC[C@@]2(COc2ccccn2)C1`, the Percent Effect came to 10.3%.
On the same count and under the same terms, for `Cc1cnc(CN(C)CC2CCCN2c2cccnn2)cn1` (stereo not given) the value was 7.46%; for `CN1CCN(c2ncnc3c2c(C(=O)NC2CC2)c2ccccn23)CC1`, -14.4%; for `CNc1oc(-c2cc(S(=O)(=O)N3CCCCCC3)c(C)o2)nc1C#N`, -18.8%.
`Cc1cc(NC(=O)N(CC2CCOC2)C2CC2)no1` (stereo not given): the Percent Effect is -2.82%.
Take `CCc1nnsc1C(=O)N1CCCN(Cc2nccn2C)CC1`: the Percent Effect was 15.5%.
